Hit rate of the full screen: of about 340,000 compounds, about 1,700 (0.5%) were called active. The list comes from a sample in which actives are over-represented; it also holds similar structures and randomly drawn compounds. Unmarked numbers belong to inactive results. Rule as the data show it: active = inhibition above about 36%; inactive = the rest.

Usually inhibition stands for the change of the read-out against control, counted positive when it falls.

In this assay the target is Serine protease HTRA1 (Homo sapiens) (UniProt Q92743). In words: inhibition of human HTRA1 peptidase – biochemical, fluorescence polarization, HTS, primary screen (AID 504803).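 Also: 0% = enzyme with DMSO and 100% = wells lacking enzyme.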 The settings on record: recombinant HTRA1, FP-rhodamine activity-based probe, at 5.96 µM, stronger effect = higher value. For orientation: Fluorescence polarisation rises when a labelled molecule tumbles more slowly, as on binding a larger partner.
Sequence of Serine protease HTRA1 (Homo sapiens) (Q92743 whole entry, looked up): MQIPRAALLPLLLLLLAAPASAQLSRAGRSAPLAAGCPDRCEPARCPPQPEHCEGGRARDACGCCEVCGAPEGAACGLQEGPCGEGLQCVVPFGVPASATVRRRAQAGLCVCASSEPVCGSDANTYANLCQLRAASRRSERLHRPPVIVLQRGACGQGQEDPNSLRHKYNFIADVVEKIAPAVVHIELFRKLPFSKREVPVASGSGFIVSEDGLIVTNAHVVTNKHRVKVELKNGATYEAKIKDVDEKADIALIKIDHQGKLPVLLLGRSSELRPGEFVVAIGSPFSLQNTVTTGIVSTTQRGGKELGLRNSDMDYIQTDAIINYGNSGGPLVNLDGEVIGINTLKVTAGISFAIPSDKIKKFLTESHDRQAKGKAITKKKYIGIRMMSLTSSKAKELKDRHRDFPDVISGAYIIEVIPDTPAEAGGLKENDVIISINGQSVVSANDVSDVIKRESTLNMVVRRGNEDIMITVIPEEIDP
Take `CC1=C(C(=O)N2CCOCC2)CC(CC(=O)NCc2ccco2)C(=O)N1Cc1ccc(F)cc1` (stereo not drawn): the inhibition was 4.18%.
Turning to `C[C@H]1CN([C@@H](C)CO)S(=O)(=O)c2ccc(Br)cc2O[C@H]1CN(C)C(=O)c1cnccn1`, the inhibition was 10.3%.
Regarding `CC1(C)CC(=O)C=C(c2ccccc2CO)C1=O`, the inhibition was -3.27%.
With `CCOC(=O)C1CCN(C(=O)c2ccc3c(=O)n4nc(Nc5ccccc5CC)sc4nc3c2)CC1`, the inhibition is -34.2%.
Under `CC(C)=C1SC(N2CCN(c3cccc(C)c3)CC2)=NC1=O` stands -3.36%; under `COc1ccc(OC)c(-c2csc(NC(=O)C3=NNC(=O)CC3)n2)c1`, -2.91%; under `O=C(O)C1=C(C(=O)O)C2CCC1C2`, 9.01%.
Regarding `CCN1CCN(C(c2cccnc2)c2cc(Cl)c3cccnc3c2O)CC1` (stereo not drawn), the inhibition is 42% (active).
In the case of `COc1ccc(OC)c(Nc2nc(-c3ccc(O)c(O)c3)cs2)c1`, the inhibition is 64.3% (active).
The same measure for `CSc1ncnc2c1ncn2CCCNCc1cccs1`: 3.07%; for `C[n+]1ccc(/C=C/c2c[nH]c3ccccc23)cc1`: 2.74%.
Under `O=C(Cc1ccc(Cl)cc1)NC(=S)Nc1ccccc1O` stands -31.1%; under `COc1ccc2c(c1)CCCO[C@]21O[C@H](CCO)C[C@H](O)[C@H]1O`, -2.62%; under `CNC(=S)NNC(=O)c1oc2nc(-c3ccccc3)cc(-c3ccco3)c2c1N`, 51.7% (active).
Turning to `O=C(CCCN1C(=O)C(c2ccccc2)Oc2cccnc21)Nc1ccccc1Br` (stereo not drawn), the inhibition was -5.83%.
With `Cc1ccc(CN2CCN(c3ncccn3)CC2)c(C)c1`, the inhibition is -5.09%.
On to `O=C(N/N=C/c1sc(N2CCCCC2)nc1-c1cccs1)c1cccnc1`, for which the inhibition is 40.5% (active).
Under `Oc1ccc(C2Nc3cccc4cccc(c34)N2)cc1` stands 22.9%; under `CN1CCN(c2ccncc2S(=O)(=O)N2CCCC2)CC1`, 3.56%; under `Cc1noc(C)c1NC(=O)N(C)C[C@@H]1Oc2cc(Br)ccc2S(=O)(=O)N([C@@H](C)CO)C[C@H]1C`, 0.21%.
Consider `CC(C)CNC(=O)C(=O)Nc1ccc(N(C)C)cc1`, for which the inhibition was 7.37%.
For the molecule `NC(=S)NN=Cc1ccc(OC(=O)COc2cc(Cl)c(Cl)cc2Cl)cn1`, the inhibition was -2.79%.
As for `CCCc1ccc(S(=O)(=O)N2CCN(C(=O)c3cc(C)on3)CC2)cc1`, the inhibition is -2.05%.
Turning to `CN1c2ccc(C=O)c3c(C=O)ccc(c23)N(C)C1(C)C`, the inhibition was 53.2% (active).
`CC(C)CC1C(=O)N(Cc2cn(Cc3ccco3)nn2)CCS(=O)(=O)N1Cc1ccc(-c2ccc(Cl)c(Cl)c2)cc1` (stereo not drawn): the inhibition is -109%.
As for `CN(c1ccccc1)S(=O)(=O)c1ccc(C(=O)NCc2cccnc2)cc1`, the inhibition was 2.31%.
Turning to `Cc1cc(C)nc(N/N=C/c2c(CO)cnc(C)c2O)n1`, the inhibition was 4.05%.
Under `Oc1ccc2ccccc2c1N=Nc1nccs1` stands 44.7% (active).

Source of the values: PubChem BioAssay AID504803 (The Scripps Research Institute Molecular Screening Center, 2011).
